Screens deposited in PubChem BioAssay by Broad Institute.
Tgondii IFNg – T. gondii growth inhibition with IFN-gamma, primary screen, cell-based; Toxoplasma gondii growth in IFN-gamma-treated host cells; hits give low values; activity change, negative = inhibition, % (no concentration beside the values); hit rate 3.8% among 69,000; in the data active = activity change below about -70%, passing the limit was not always enough;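 also: host cells are HeLa cells infected with Toxoplasma gondii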
* marks the source's active call; other numbers are inactive results; i = inactive; ! = not active in a repeat. The sample as a whole holds a higher share of hits than the screen did.

SMILES	Tgondii IFNg
Cc1ccc(-c2nc(C)c(CCNC(=O)c3ccccc3)s2)cc1	i
CSc1ccc(C2c3[nH]c4ccccc4c3CCN2C(=O)CCC2CCCC2)cc1 (stereo not given)	-121.5*
CCOCC1CN(C(=O)c2cnc(C)cn2)Cc2ccnn2C1 (stereo not given)	2.0
CC(=O)c1ccc(OCC(O)CN2CCN(C(c3ccccc3)c3ccccc3)CC2)cc1 (stereo not given)	-61.2
Cc1oc(-c2ccccc2)nc1Cn1nnc(C(=O)Nc2ccccc2)c1C	-64.1
CCOC(=O)c1ccc(NC(=O)C(C(C)C)N2C(=O)c3ccccc3C2=O)cc1 (stereo not given)	5.2
COc1cccc(C#Cc2ccc3c(c2)O[C@H](CN(C)C(=O)CN2CCOCC2)[C@@H](C)CN([C@@H](C)CO)S3(=O)=O)c1	-49.6
COCCc1ncc(CN(Cc2ccncc2)Cc2ccc3c(c2)OCO3)cn1	-71.3*
CCc1ccc(NC(=O)N2CCc3nc(-c4ccc(OC)c(OC)c4)sc3C2)cc1	-79.2*
C=CCn1c(=O)c(-c2nc(-c3ccc(C(=O)OC)cc3)no2)c(O)c2ccccc21	47.6
C/C(=N\N=C1\NC(=O)C(CC(=O)Nc2ccc(Cl)cc2)S1)c1ccco1 (stereo not given)	-22.9
CC(=O)Oc1ccccc1/C(=C/C=C(c1ccccc1)c1ccccc1)N1CCCCC1	43.3
CN(Cc1sc2ccccc2c1Cl)C(=O)C1CC2(CCNCC2)CN1 (stereo not given)	-12.4
CC(C)(C)C(=O)C(Cc1c(F)cccc1Cl)C(=O)C(C)(C)C	-23.8
Cc1nc(C2CCCCN2Cc2ccccc2)nc2c1CCC(=O)N2Cc1ccccc1 (stereo not given)	8.9
CCCC(=O)Nc1ccc2c(c1)CCC(=O)N2CCOC	111.3
Nc1ncnc(SCc2c(Cl)cccc2Cl)n1	-81.0*
COC(=O)c1ccccc1SCc1ccccc1	1.8
Cc1ccc(=O)n(CC(=O)NCc2cc(=O)[nH]c(N3CCCC3)n2)n1	2.2
O=S(=O)(c1cccs1)N1CCC2(CC1)Nc1cc(F)ccc1-n1cccc12	17.7
CNC(=O)c1ccc(-c2nc(CN3CCN(S(=O)(=O)c4ccc(C)cc4C)CC3)c(C)o2)cc1	-65.7
COCCC(=O)c1cc(-c2cnc(-c3ccnn3C)nc2)cn1CC1CC1	-56.1
O=C(CCc1ccc2cc[nH]c2c1)N1CCN(c2ccccn2)CC1	117.4
COc1ccc2c3c([nH]c2c1)[C@@H](CO)N(S(C)(=O)=O)CC31CCN(CC2CCCC2)CC1	-106.7*
Cc1cccc(CNC(=O)C2(Cc3cccc(C4CCCN(C)C4)c3)CCOCC2)n1 (stereo not given)	2.3
SMILES	Tgondii IFNg
O=C1NC(=Nc2ccc(Cl)cc2)SC1Cc1ccccc1 (stereo not given)	-91.9*
COc1ccc(N2CCN(C(=O)c3sc4nc5ccc(OC)cc5cc4c3N)CC2)cc1	23.7
Cc1cc(C)c2c(n1)sc1c(=O)oc(C)nc12	13.9
N#Cc1ccc(-c2ccc3c(c2)[C@@H]2[C@@H](CCN2C(=O)C2CCCCC2)[C@@H](CO)N3)cc1	-62.9
Cc1oc(-c2ccc(C(=O)NCCc3cccs3)cc2)nc1CN1CCc2ccccc21	-88.6*
CC(CCC(=O)O)N1CCN(C)CC1 (stereo not given)	-6.3
Cc1ccc(C(C)NC(=O)CNCC(C)(C)CO)cc1 (stereo not given)	-4.1
Cc1nn(CC(=O)NC(Cc2cc(=O)[nH]c(-c3ccccn3)n2)c2ccccc2)c(C)c1C (stereo not given)	5.2
COCCC(=O)c1ccc2nnc3nc(C)n(-c4ccccc4)c3c2c1	0.8
Cc1ccc(C(=O)N2CCC3(CC2)Nc2ccc(Cl)cc2-n2cccc23)cc1	-40.6
CNC(=O)c1cc(-c2ccn[nH]2)ccc1Cl	4.4
c1cnc2c(c1)ccc1cccnc12	-96.2*
COc1cccc(C(=O)N2CCc3c([nH]c4ccccc34)C2c2ccc(F)cc2)c1 (stereo not given)	i
CC(C)Cc1cc(CNc2nc(-c3cccnc3)nc3c2CCNC3)no1	-35.9
Cn1cc(-c2cnc(-c3ccccc3)nc2)cc1C(=O)NCCC#N	7.9
COc1ccccc1-c1ccc2c(c1)O[C@H](CN(C)CC1CCOCC1)[C@@H](C)CN([C@H](C)CO)S2(=O)=O	-52.1
Cc1ccc(C)c(CNC(=O)c2ccc(-c3nc(CN4CCN(c5ccccc5)CC4)c(C)o3)cc2)c1	-79.4*
CCOC(=O)c1nc(NCc2ccc(C)cc2)c2ccccc2n1	6.8
O=C(Nc1ccc(F)cc1)N1C[C@@H]2N[C@H](C1)C2c1ccc(/C=C/c2ccccc2)cc1 (stereo not given in full)	-42.9
CCN(C(=O)c1cnc(NC)nc1)C1CCN(C)CC1	-0.8
C=CC(=O)Nc1ccc(Cl)cc1	13.2
Cc1cc(C)cc(NC(=O)c2nnn(Cc3nc(-c4ccc(Cl)cc4)oc3C)c2C)c1	-8.9
CCCCS(=O)(=O)N1CC[C@H]2[C@@H]1CCN2c1nncs1	-24.2
CC(=O)NC1(c2ccccc2)CCN(CC(=O)Nc2ccccc2-n2ccnc2)CC1	-6.9
CC1CCN(c2ncnc3c2cnn3CC(=O)Nc2ccc(OC(F)(F)F)cc2)CC1	-33.1
Cc1oc(-c2ccc(NC(=O)c3ccc(F)cc3F)cc2)nc1Cn1cccn1	-35.3
O=C1N(Cc2ccccn2)C(=O)C2(CCN(Cc3c(F)cccc3Cl)CC2)N1Cc1ccccc1	-72.9*
